Data taken from the supplement of paper PMC7156485.

Key:
Conditions in all cases: concentration: 10 µM; 24 h
HCC1569 [1] = test: cell number relative to DMSO (% of DMSO); higher = more cells (less growth inhibition / toxicity)
Outline: (§1)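 HCC1569 and TDF cells (800 per well, 384-well plates, RPMI with 10% FBS) were treated with compounds at 10 µM for 24 h at 37 °C, in triplicate. Cells were fixed in 3.7% formaldehyde and stained with a rabbit anti-H1.0 antibody, an AlexaFluor 647 secondary and DAPI; six fields per well were imaged at ×10. H1.0 nuclear intensity or cell number is expressed as percent of the plate DMSO control, taking the median of replicates. HCC1569 values were smoothed for positional effects.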

TDF [2] = test: as above
Outline: as §1

TDF [3] = test: H1.0 immunofluorescence intensity relative to DMSO (% of DMSO); higher = stronger H1.0 induction, active = 120 or more
Outline: as §1

HCC1569 [4] = test: H1.0 immunofluorescence intensity relative to DMSO (% of DMSO); higher = stronger H1.0 induction, active = 140 or more
Outline: as §1
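For H1.0 immunofluorescence intensity relative to DMSO in this document: TDF is a line of transformed human dermal fibroblasts of mesenchymal origin.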
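For cell number relative to DMSO in this document: TDF denotes transformed human dermal fibroblasts of mesenchymal origin.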

Row | SMILES | cell number (HCC1569 [1]) | cell number (TDF [2]) | H1.0 immunofluorescence intensity (TDF [3]) | H1.0 immunofluorescence intensity (HCC1569 [4])
1 | C[N+]1(C)CCN(c2ccccc2)CC1.[I-] [1,1-Dimethyl-4-phenyl-piperazinium iodide] | 99 | 93 | 95.8 (inactive) | 109 (inactive)
2 | O=C(O)c1nn(Cc2ccc(Cl)cc2Cl)c2ccccc12 [Lonidamine] | 107 | 96.2 | 94.3 (inactive) | 92.3 (inactive)
3 | COC1C(O)C(C)OC(OC2C(Oc3cccc4c(O)c5c(=O)oc6ccc(C)c7c(=O)oc(c34)c5c67)OC(C)C(O)C2O)C1O (centres undefined) [Chartreusin] | 105 | 99.3 | 100 (inactive) | 108 (inactive)
4 | CCCN1CC(CSC)CC2c3cccc4[nH]cc(c34)CC21.CS(=O)(=O)O (centres undefined) [Pergolide methanesulfonate] | 98.8 | 98.2 | 98.1 (inactive) | 94.4 (inactive)
5 | Cc1c(N)nc(C(CC(N)=O)NCC(N)C(N)=O)nc1C(=O)NC(C(=O)NC(C)C(O)C(C)C(=O)NC(C(=O)NCCc1nc(-c2nc(C(=O)NCCC[S+](C)C)cs2)cs1)C(C)O)C(OC1OC(CO)C(O)C(O)C1OC1OC(CO)C(O)C(OC(N)=O)C1O)c1cnc[nH]1.O=S(=O)([O-])O (centres undefined) [Bleomycin sulfate] | 93.1 | 99.4 | 88.5 (inactive) | 99.1 (inactive)
6 | CC(C)(C)NCC(O)c1ccccc1Cl (centres undefined) [Tulobuterol] | 111 | 101 | 90.7 (inactive) | 114 (inactive)
7 | CN1C2CCC1CC(OC(=O)C(CO)c1ccccc1)C2 (centres undefined) [Atropine] | 104 | 110 | 93.7 (inactive) | 107 (inactive)
8 | CC(C)=CCCC1=CC(=O)c2c(O)ccc(O)c2C1=O [Deoxyshikonin] | 32 | 34.6 | 119 (inactive) | 171 (active)
9 | CCCCCCC1C(=O)OC(C)C(NC(=O)c2cccc(NC=O)c2O)C(=O)OC(C)C1OC(=O)CC(C)C (centres undefined) [Antimycin A1] | 73.6 | 66.5 | 113 (inactive) | 136 (inactive)
10 | NNC(=O)c1ccc(O)cc1 [4-Hydroxybenzhydrazide] | 97.7 | 100 | 97.5 (inactive) | 95.1 (inactive)
11 | c1ccc2c(c1)[nH]c1cnccc12 [Norharmane] | 100 | 106 | 97.6 (inactive) | 92 (inactive)
